Data from PubChem BioAssay AID624330 (Southern Research Specialized Biocontainment Screening …, 2012).
About 2,100 (0.62%) of roughly 340,000 compounds were called active. The list is a sample of the results. Results with a measured potency or affinity are listed apart. Values without a mark were called inactive.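 The calls were made as follows: active = first-screen hits whose inhibition reached a set limit at any dose in the follow-up dose series; inconclusive = inhibition above the set first-screen limit but never retested; inactive = the rest.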

Molecular target: Rac GTPase-activating protein 1 (Homo sapiens) (UniProt Q9H0H5)
Assay: MgcRacGAP GTPase-activating activity inhibitors, confirmation, biochemical, ADP Hunter fluorescence, primary and confirmatory (AID 624330);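 also: fluorescence reports GDP produced by GAP-driven GTP hydrolysis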
Settings: MgcRacGAP-stimulated Rac1 GTP hydrolysis, at 30 µM, stronger effect = higher value, GST-tagged Rac1 F28L mutant substrate

Chain of Rac GTPase-activating protein 1 (Homo sapiens) (Q9H0H5 whole entry, looked up): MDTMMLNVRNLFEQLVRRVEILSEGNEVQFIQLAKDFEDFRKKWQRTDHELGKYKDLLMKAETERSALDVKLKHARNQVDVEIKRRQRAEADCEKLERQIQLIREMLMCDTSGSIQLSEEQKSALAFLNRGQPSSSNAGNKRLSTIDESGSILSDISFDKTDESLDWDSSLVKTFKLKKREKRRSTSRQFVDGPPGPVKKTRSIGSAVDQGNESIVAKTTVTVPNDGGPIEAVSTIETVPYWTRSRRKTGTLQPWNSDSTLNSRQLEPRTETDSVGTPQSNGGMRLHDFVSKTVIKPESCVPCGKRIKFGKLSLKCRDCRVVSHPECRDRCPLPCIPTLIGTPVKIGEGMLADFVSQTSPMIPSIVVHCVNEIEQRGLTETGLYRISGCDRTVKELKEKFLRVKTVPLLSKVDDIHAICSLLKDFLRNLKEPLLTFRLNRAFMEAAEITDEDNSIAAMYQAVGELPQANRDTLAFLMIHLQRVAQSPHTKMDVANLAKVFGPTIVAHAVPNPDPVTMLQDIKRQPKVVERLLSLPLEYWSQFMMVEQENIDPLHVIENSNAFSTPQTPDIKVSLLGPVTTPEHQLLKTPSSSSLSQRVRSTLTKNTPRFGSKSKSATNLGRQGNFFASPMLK

| SMILES | inhibition [%] |
| --- | --- |
| CCOc1ccc(CNC(=O)c2ccc3c(c2)N(CC)CCS3)cc1 | 14 |
| Nc1ccc(Nc2ccccc2N)cc1 | 24.3 |
| c1ccc(Nc2cccc3c(Nc4ccccc4)cccc23)cc1 | 8.14 |
| Nc1cccc(Nc2ccccc2)c1 | 8.97 |
| O=C(O)c1ccccc1Nc1cccc(C(F)(F)F)c1 | 8.9 |
| Nc1cc(C(F)(F)F)ccc1Nc1ccccc1 | 6.27 |
| Nc1cc(C(=O)O)ccc1Nc1ccccc1 | 25.7 |
| CCOc1cc(N2CCOCC2)c(OCC)cc1NC(=O)COC(=O)c1ccc(Cl)nc1 | 1.55 |
| O=C(Nc1cccc(-c2csc(Nc3ccc(Cl)cc3)n2)c1)c1ccccc1 | 2.45 |
| N#Cc1c(-c2ccccc2)cc(C2CC2)nc1SCC(=O)O | 12.8 |
| COc1cccc(/C=N/Nc2nn3cnnc3c3ccccc23)c1O | 7.65 |
| COc1cccc(/C=N/Nc2nn3cnnc3c3ccccc23)c1 | 19.3 |
| COc1cc(/C=N\Nc2nncn2N)ccc1OC(C)=O | -4.26 |
| COc1ccc(OC)c(/C=N/Nc2nncn2/N=C/c2cc(OC)ccc2OC)c1 | 6.03 |
| Oc1cccc(/C=N/Nc2nn3cnnc3c3ccccc23)c1 | 24.6 |
| COc1ccc(/C=N/Nc2nn3cnnc3c3ccccc23)cc1 | 13.1 |
| CC(C)Cn1c(=O)c(-[n+]2ccccc2)c([O-])c2ccccc21 | 12.6 |
| O=C(OCc1ccccc1)N1CCC2CC1c1cc(Cl)ccc12 (stereo not given) | 2.05 |
| Cc1nn(-c2ncc(C(F)(F)F)cc2Cl)c(=O)n1-c1ccccc1Cl | 5.45 |
| CCCS(=O)(=O)NCc1cn2cccc(C)c2n1 | 4.87 |
| CC(=O)N1CCN(c2ccc([N+](=O)[O-])c(NCC3CCCO3)c2)CC1 (stereo not given) | 7.45 |
| COc1cc(C(=O)OCn2nnc3ccccc3c2=O)cc(OC)c1OC | 5.8 |
| COc1ccc(NC(=O)c2noc3c2CCC3)cc1 | 14.6 |
| COc1ccc(C2C3=C(CC(C)(C)CC3=O)Oc3ncn4nc(-c5cccnc5)nc4c32)cc1 (stereo not given) | 1.38 |

| SMILES | inhibition [%] |
| --- | --- |
| O=C(CCCc1c[nH]c2ccccc12)N[C@@H](Cc1c[nH]c2ccccc12)C(=O)O | 9.15 |
| COc1cccc(CNC(=O)C2CCCN(S(C)(=O)=O)C2)c1 (stereo not given) | -2.27 |
| CC(C)(C)c1nc2ccc(NS(=O)(=O)c3ccc(F)c(F)c3F)cc2[nH]1 | -2.67 |
| CS(=O)(=O)Nc1ccc(C(=O)Nc2ccccc2Sc2ccccc2)cc1 | 9.8 |
| Cc1nc(CN(C)Cc2nc(Cc3cccc(F)c3)no2)cs1 | 5.6 |
| O=S(=O)(NC(=NC1CCCCC1)c1ccccc1)c1ccccc1 | 4.1 |
| Cc1ncsc1CCC(=O)N1CCCC(Nc2ccc(C(C)C)cc2)C1 (stereo not given) | 5.76 |
| O=C(CCc1ccccc1)N1CCCC(Nc2ccc(F)cc2)C1 (stereo not given) | 5.33 |
| Cc1ccc(NC2CCCN(C(=O)CCc3scnc3C)C2)cc1C (stereo not given) | 10.7 |
| Cc1ccc(NC2CCCN(C(=O)CCc3cn[nH]c3)C2)cc1C (stereo not given) | 14.1 |
| COc1ccc(CCC(=O)N2CCCC(Nc3ccc(OC)cc3)C2)cc1 (stereo not given) | -28.9 |
| COc1ccc(CCC(=O)N2CCCC(Nc3ccccc3)C2)cc1OC (stereo not given) | 3.2 |
| CC(C)c1ccc(NC2CCCN(C(=O)CCc3cn[nH]c3)C2)cc1 (stereo not given) | 11.8 |
| COc1ccc(NC2CCCN(C(=O)CCc3cccc(Cl)c3)C2)cc1 (stereo not given) | -4.43 |
| Cc1ccc(NC(=O)C2CCCN(C(=O)NCc3ccccc3)C2)c(C)c1 (stereo not given) | 5.67 |
| CCOC(=O)CCCn1c(C)nc(=O)c(-c2ccccc2)c1C | -2.8 |
| CCCCCCC(=O)OCC(=O)c1ccc2c(c1)NC(=O)CO2 | 4 |
| COc1ccccc1NC(=S)N(CCN(C)C)C(C)c1ccncc1 (stereo not given) | 4.01 |
| O=S1(=O)N[C@@H](CC2CCCCC2)COc2cc(Br)ccc21 | 6.23 |
| COCC(=O)Nc1cc(C)cn(Cc2cccc(C(F)(F)F)c2)c1=O | 3.75 |
| COc1ccc(CCNC(=O)c2[nH]c(C)c(C(C)=O)c2C)cc1 | 2.68 |
| CN(c1ccccc1)S(=O)(=O)c1cccc(NC(=O)CSc2ncn[nH]2)c1 | 5.76 |
| Cc1cc(Cl)ccc1OCC(=O)NCc1ccncc1 | 5.06 |
| COc1ccc(OC)c(C(=O)N2CCCC(Nc3ccc(F)cc3)C2)c1 (stereo not given) | 12.4 |

| SMILES | inhibition [%] |
| --- | --- |
| O=C(c1ccccc1-c1ncc[nH]1)N1CCCC(Nc2ccc(F)cc2)C1 (stereo not given) | 2.49 |
| CC(C)c1ccc(NC2CCCN(C(=O)c3ccccc3-c3ncc[nH]3)C2)cc1 (stereo not given) | 8.99 |
| COc1ccc(NC2CCCN(C(=O)c3ccc(OC)cc3OC)C2)cc1 (stereo not given) | -1.47 |
| CC1CN(C(=O)CCNC(=O)c2ccc(Br)cc2)CC(C)O1 (stereo not given) | 3.26 |
| Cc1ccc(OCC(=O)O)c(-n2nc3ccccc3n2)c1 | 9.25 |
| Nn1c(-c2cccc(O)c2)nnc1-c1cccc(O)c1 | -0.05 |
| CC(C)CC(=O)NC(=S)Nc1ccc(N2CCN(C(=O)c3cccs3)CC2)cc1 | 9.14 |
| COc1cccc(NC(=O)CNCc2ccccc2)c1 | 1.69 |
| COc1ccc(CNCC(=O)Nc2cccc(S(N)(=O)=O)c2)cc1 | 24.6 |
| COC(=O)c1ccc(CNCC(=O)Nc2ccc(C(=O)OC)cc2)cc1 | -0.29 |
| COc1ccc(CCNCC(=O)Nc2ccc(OC(F)(F)F)cc2)cc1OC | 28.8 |
| CN1CCN(NS(=O)(=O)c2ccc(Cl)s2)CC1 | 13.4 |
| CCn1c(SCC(=O)OCc2ccccc2)nc2c1c(=O)n(C)c(=O)n2C | -1.89 |
| CC(=O)Nc1ccc(NC(=O)c2nccnc2C(=O)O)cn1 | 2.3 |
| O=C(C(c1ccccc1)C(O)(c1ccccc1)c1ccccc1)N1CCOCC1 (stereo not given) | -4.45 |
| CCNC(=S)N(CCc1c(C)[nH]c2ccccc12)Cc1cc(OC)c(OC)c(OC)c1 | 13.9 |
| O=C(CSC1=N/C(=C/c2ccc(Cl)c(Cl)c2)C(=O)N1c1ccccc1F)NC1CC1 | 6.1 |
| CN(C(=O)COC(=O)COc1ccc2ccccc2c1)c1ccccc1 | 5.73 |
| COc1ccc(OC)c(S(=O)(=O)N2CCC(C(=O)N(C)Cc3ccccc3)CC2)c1 | 13.1 |
| CCC(C)n1c(=S)[nH]c2ccccc2c1=O (stereo not given) | 5.28 |
| CC1CCN(CCCn2c(=S)[nH]c3c(sc4ccc([N+](=O)[O-])cc43)c2=O)CC1 | 17.7 |
| CCC(C)n1c(SCc2ccc([N+](=O)[O-])cc2)nc2ccsc2c1=O (stereo not given) | 2.36 |
| O=C(O)CCCn1c(=O)[nH]c2ccccc2c1=O | 4.27 |
| COc1cccc(-c2cc3nc(C)cc(N4CCN(C(=O)c5ccoc5)CC4)n3n2)c1 | 13.9 |

| SMILES | inhibition [%] |
| --- | --- |
| CCOc1ccc(/C=C(\C#N)C(=O)Nc2ccccn2)cc1 | -0.14 |
| CCc1noc(C)c1C(=O)N1CCCC(N2CCN(c3cccc(Cl)c3)CC2)C1 (stereo not given) | 8.33 |
| C/C(=N\Nc1ccc([N+](=O)[O-])cc1)c1ccc(C#N)cc1 | -4.19 |
| C/C(=N\Nc1ccc([N+](=O)[O-])cc1)c1cccc(N)c1 | 1.82 |
| O=C(NCc1ccc(F)cc1)C1CCC(=O)N1C1CCCCC1 (stereo not given) | -0.47 |
| COc1ccc(OC(=O)OCc2ccccc2)cc1 | 11.7 |
| COc1cc2c(cc1CNC[C@H]1O[C@@H](n3ccc(N)nc3=O)[C@H](O)[C@@H]1O)OCO2 | 6.09 |
| Cc1cc(CNC[C@H]2O[C@@H](n3ccc(N)nc3=O)[C@H](O)[C@@H]2O)no1 | 9.68 |
| C=CCNc1nnc(Cc2ccc(F)cc2)c(=O)[nH]1 | 4.71 |
| COc1cc2c(cc1NC(=O)c1cccc([N+](=O)[O-])c1)oc1ccccc12 | 1.77 |
| c1ccc(CN2CCN(C(c3ccccc3)c3ccccc3)CC2)cc1 | 16.6 |
| CN(CC(=O)N1CCN(Cc2ccccc2)CC1)S(=O)(=O)c1ccc(F)cc1 | -3.86 |
| O=C(c1ccc(F)cc1)N1CCN(Cc2ccccc2)CC1 | 7.84 |
| OC(CN1CCN(Cc2ccccc2)CC1)c1ccc(F)cc1 (stereo not given) | -1.4 |
| COc1ccccc1C1CCN(C(=O)c2cnn(-c3ccccc3)c2C)CC1 | 12.4 |
| O=C(Nc1ccc([N+](=O)[O-])cc1NC(=O)c1ccccc1)c1ccccc1 | 2.42 |
| CCC(=O)Nc1ccccc1N1CCN(c2ccc(F)cc2)CC1 | 2.63 |
| CCSc1nc2ccc(N3C(=O)C4C5C=CC(C5)C4C3=O)cc2s1 (stereo not given) | -1.62 |
| CN1CCC(=O)N([C@H](CSc2ccc(Br)cc2)Cc2ccccc2)CC1 | 1.09 |
| COc1cc(OC)cc(C(=O)N2CCN(S(=O)(=O)c3ccc4c(c3)OCCO4)CC2)c1 | 9.94 |
| C/C(=N\Nc1ccc(S(=O)(=O)N2CCCCC2)cn1)c1cccc(Br)c1 | 3.57 |
| COc1cccc(/C(C)=N/Nc2ccc(S(=O)(=O)N3CCCCC3)cn2)c1 | 7.29 |
| CC(C)(C)OC(=O)NCCCC[C@H](NC(=O)c1nc[nH]c1C(=O)NC(c1ccccc1)c1ccccc1)C(=O)OC(C)(C)C | 2.03 |
